Several values for one entry are separate records, joined by “and”; a condition that tells them apart may be missing. Equal entries are not always repeated. Screen size: about 320,000 compounds; about 2,100 (0.66%) were called active. Inconclusive results (about 53%) are left out. Calls follow the shape of the dose curve; as a rule, active = well fitted inhibition curve with a large enough effect in the signal ratio, with a control signal flat (not every such curve was filed as active); inconclusive = small, poorly fitted or top-dose-only effect, or effect the other way, or a change in a side signal; inactive = flat fitted curve, though single readings scatter; the % refers to the signal ratio. Shown is part of a subset that was picked to be rich in actives.
Potency is read from the fitted curve at half-maximal effect.

This assay is described as follows: qHTS Assay for Lipid Storage Modulators in Drosophila S3 Cells.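 As to cell number change: cells counted by Cell Tracker Red CMTPX staining in the red channel.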 As to lipid storage change, negative = inhibition: % is scaled to controls: 0 for no effect and ±100 for the full control effect. The conditions noted are these: BODIPY lipid droplet fluorescence, 18-24 h, cells fed with added oleic acid; cell number change: measured here: cell count max response; series mostly up to 46.1 µM; lipid storage change, negative = inhibition: at the top concentration. The essentials: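 Laser-scanning cytometry quantifies lipid droplet accumulation (500–530 nm total intensity; droplet/cell object ratio) in oleic acid-fed (400 uM added) Drosophila S3 cells treated with a concentration series. 20 uM Triacsin C defined 100% inhibition.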
For orientation: In qHTS, concentration-response curves come from the screen itself.
For `CCCN1C(=O)C2C(C(=O)Nc3cccc(OC)c3)C3C=CC2(O3)C1C(=O)NC1CCCCC1` (centres undefined), the “lipid storage change, negative = inhibition” value is -3.79% (inactive) and the cell number change is 1.47%.
For the compound `CCOC(=O)[C@H]1[C@H]2COc3ccc(Cl)cc3[C@@H]2N2C(=O)c3cc(C)ccc3NC(=O)[C@@]12C`, the Potency was 1.64 µM (active).
Consider `O=C(NC1CCN(S(=O)(=O)c2ccc(F)cc2)CC1)C1CCCCC1`, for which the Potency is 5.17 µM (active) and the cell number change worked out at -18.1%.
Consider `CCCNc1nc(N)nc(-c2cc(Cl)ccc2OC)n1`, for which the “lipid storage change, negative = inhibition” value was 5.2% (inactive) and the cell number change stood at 5.2%.
Consider `O=S(=O)(c1ccc(Oc2ccccc2)cc1)N1CCOCC1`, for which the “lipid storage change, negative = inhibition” value was 4.76% (inactive).
Turning to `CCCCNc1c(-c2ccc(-c3cccc(Cl)c3)cc2)nc2ccccn12`, the Potency was 23.1 µM (active) and the cell number change is 5.08%.
In the case of `COc1ccc(CNC(=O)CCNS(=O)(=O)c2ccc3c(c2)oc(=O)n3C)cc1`, the “lipid storage change, negative = inhibition” value is -3.68% (inactive).
Take `O=C(NCc1cccc(Cl)c1)C1CCC(=O)N(CCCN2CCCC2=O)C1` (centres undefined): the Potency is 1.84 µM (active) and the cell number change is 15.8%.
On to `COC(=O)Cn1c(C(F)(F)F)nc2ccccc21`, for which the “lipid storage change, negative = inhibition” value was -1.69% (inactive) and the cell number change turned out to be -24.1%.
Taken in the same sequence, the figures for `CC(=O)C1=C(O)C(=O)N(CCc2c[nH]c3ccccc23)C1c1ccccc1` (centres undefined) were 27.1% (inactive) and 3.29%.
Regarding `O=c1[nH]c(/C=C/c2ccccc2F)nc2ccccc12`, the result was inactive.
As to `COc1ccc(CN2CCN(C)CC2)cc1OCc1ccccc1`, the Potency is 18.4 µM (active) and the cell number change is -3.92%.
Turning to `O=C1Nc2cc(C(=O)N3CCc4ccccc4C3)ccc2S/C1=C\c1ccccc1`, the Potency was 0.651 µM (active) and the cell number change was 17.1%.
For the compound `O=C(CN1C(=O)/C(=C/c2ccco2)SC1=S)Nc1ccc(C(=O)O)c(O)c1`, the Potency is 20.6 µM (active) and the cell number change was found to be 25.4%.
Turning to `S=c1[nH]nc(CNc2cccc(Cl)c2)o1`, the “lipid storage change, negative = inhibition” value was 3.6% (inactive) and the cell number change stood at 5.85%.
With `CCOC(=O)c1nnn(-c2nonc2N)c1CSc1nnc(N)s1`, the “lipid storage change, negative = inhibition” value was -3.22% (inactive).
In the case of `CC(=O)c1ccc(N2CCN(C(=O)C(=O)c3cn(CC(=O)N4CCCCCC4)c4ccccc34)CC2)cc1`, the Potency is 16.4 µM (active) and the cell number change was -13.1%.
For `CCOC(=O)N1CCN(CC(O)COc2ccccc2[N+](=O)[O-])CC1` (centres undefined), the “lipid storage change, negative = inhibition” value is 12.5% (inactive) and the cell number change stood at 10.6%.
As for `CCCCn1c(=N)n(CC(=O)O)c2ccccc21`, the “lipid storage change, negative = inhibition” value is -7.08% (inactive) and the cell number change was found to be -0.932%.
`O=C(N1CCN=C1SCc1cccnc1)C12CC3CC(CC(C3)C1)C2`: the outcome was inactive.
As for `O=C(OCc1nnc(-c2ccccc2)o1)c1cc(S(=O)(=O)N2CCOCC2)ccc1F`, the “lipid storage change, negative = inhibition” value is 14.7% (inactive) and the cell number change was -16.6%.
With `Cc1ccccc1NC(=O)c1sc(Cl)nc1C`, the compound was classed as inactive.
As for `Cc1cc(C)n(-c2ccc(C(=O)NCc3ccc4c(c3)OCO4)cc2)n1`, the “lipid storage change, negative = inhibition” value was 22% (inactive) and the cell number change was -26%.
Consider `COC(=O)C1=C(C)N=C2SC(C#N)=C(N)N2C1c1cc(OC)c(OC)c(OC)c1` (centres undefined), for which the “lipid storage change, negative = inhibition” value is -7.72% (inactive) and the cell number change was 2.55%.
As for `CCc1c(C(=O)Nc2ccccc2)c(C)[nH]c(=S)c1C#N`, the “lipid storage change, negative = inhibition” value was -4.8% (inactive) and the cell number change is 16.5%.
In the case of `COC(=O)C1=C(C)N(Cc2ccccc2)C(=NCc2cccc(Cl)c2)N[C@H]1c1ccccc1`, the Potency entry was “inactive”; the cell number change is -18.9% and 6.44%.
`O=C(N1CCCC1)C12CC3CCC(CC(C3)C1)C2`: the “lipid storage change, negative = inhibition” value is -23.5% (inactive) and the cell number change turned out to be 3.73%.
In the case of `O=C(COC(=O)C1CCC(=O)N1)Nc1ccc(Cl)cc1Cl` (centres undefined), the “lipid storage change, negative = inhibition” value was -3.21% (inactive) and the cell number change is -17%.
Taken in the same sequence, the figures for `C/C=C/c1ccc(OCCn2nnc3ccccc32)c(OC)c1` were -26% (inactive) and 1.4%.
Taken in the same sequence, the figures for `COc1ccc([N+](=O)[O-])cc1NC(=O)CSCc1ccccc1` were 2.02% (inactive) and -5.97%.
On to `COc1cc(C(=O)Nc2ccc(C)cn2)ccc1OCC(=O)N1CCOCC1`, for which the Potency is 20.6 µM (active) and the cell number change was 5.26%.
Turning to `Cc1ccccc1C(=O)Nc1cccc(-c2ccc3nncn3n2)c1`, the “lipid storage change, negative = inhibition” value is -1.94% (inactive) and the cell number change was 10.3%.
For `COC(=O)c1c(NC(=O)c2ccoc2C)sc(C)c1C` the same measures were 28.5% (inactive) and 20.9%.
In the case of `Cc1c(C(=O)NCCCN2CCOCC2)oc2ccc(S(=O)(=O)N3CCOCC3)cc12`, the “lipid storage change, negative = inhibition” value was 10% (inactive) and the cell number change is 20.6%.
For the compound `COC(=O)[C@@H](NC(=O)NC1CCCCC1C)C(C)C` (some centres undefined), the “lipid storage change, negative = inhibition” value is 11.5% (inactive) and the cell number change was 5.72%.
For `Cc1cccc(/C=C/c2nc3ccccc3c(=O)[nH]2)c1`, the “lipid storage change, negative = inhibition” value is -2.08% (inactive) and the cell number change is -2.24%.
Take `COc1ccc2c(CCNC(N)=S)c[nH]c2c1`: the outcome was inactive and the cell number change was 9.98%.
`CC(=O)Nc1ccc(SCC(=O)c2c(N)n(Cc3ccccc3)c(=O)n(C)c2=O)cc1`: the “lipid storage change, negative = inhibition” value was -2.16% (inactive) and the cell number change was 14.5%.
On to `O=C(O)CSCc1nc2ccccc2[nH]1`, for which the compound was classed as inactive.
As to `O=C(c1cccnc1Cl)N(Cc1ccccc1)Cc1ccccc1`, the “lipid storage change, negative = inhibition” value is 7.46% (inactive) and the cell number change stood at 4.31%.
Take `CCc1nc2scc(-c3cccs3)c2c(=O)o1`: the “lipid storage change, negative = inhibition” value was 6.47% (inactive) and the cell number change stood at 9.87%.
With `CCOC(=O)COc1ccc(Br)cc1/C=C1\SC(N)=NC1=O`, the Potency is 5.8 µM (active) and the cell number change was -21.5%.
For the compound `Cc1cc(=O)oc2cc(OCC(=O)OCC(=O)Nc3ccc(C(N)=O)cc3)ccc12`, the “lipid storage change, negative = inhibition” value was 17.8% (inactive) and the cell number change was 4.9%.
In the case of `COc1cccc(CC(NC(C)=O)C(=O)NC2CCN(C(=O)Nc3ccc(C)cc3)CC2)c1` (centres undefined), the “lipid storage change, negative = inhibition” value was -17.2% (inactive) and the cell number change is -3.63%.
For `Cc1cc(-n2c(C)cc(C(=O)COc3ccc4ccc(=O)oc4c3)c2C)no1` the same measures were -4.04% (inactive) and -3.86%.
Regarding `COc1nc(N/N=C/c2ccc(-c3cccc([N+](=O)[O-])c3)o2)nc(N2CCOCC2)n1`, the “lipid storage change, negative = inhibition” value is 7.42% (inactive) and the cell number change is -9.45%.
`CC(=O)Nc1ccc(NC(=O)Nc2cc(C)cc(C)c2)cc1`: the “lipid storage change, negative = inhibition” value was -8.79% (inactive) and the cell number change was found to be 7.61%.
As for `COc1ccc(NC(=S)N(CCc2nc3cc(C)c(C)cc3[nH]2)Cc2cccnc2)cc1`, the “lipid storage change, negative = inhibition” value is -8.97% (inactive).
Take `O=C(CCCc1ccccc1)N1CCc2ccccc21`: the “lipid storage change, negative = inhibition” value is 3.79% (inactive) and the cell number change was 4.72%.
Regarding `COc1cc(S(=O)(=O)NCc2ccncc2)c(OC)cc1Cl`, the compound was classed as inactive and the cell number change was 12.7%.
For the compound `CCc1ccc(S(=O)(=O)Nc2ccncc2)cc1`, the compound was called inactive and the cell number change came to -6.32%.
In the case of `O/N=C1\CCC\C1=C/c1ccco1`, the “lipid storage change, negative = inhibition” value was -0.642% (inactive) and the cell number change was found to be 0.139%.
Regarding `O=C(O)C(CCCCN1C(=O)c2ccccc2C1=O)N1C(=O)c2ccccc2C1=O` (centres undefined), the Potency is 29.1 µM (active) and the cell number change was -7.36%.
For the compound `COc1ccc(Cl)cc1S(=O)(=O)N1CCC(C(=O)NCC2CCCO2)CC1` (centres undefined), the compound was called inactive and the cell number change was found to be 6.08%.
Turning to `Cc1cc(NC(=O)C(C)SCC(=O)Nc2nc3c(F)cc(F)cc3s2)no1` (centres undefined), the “lipid storage change, negative = inhibition” value is -0.525% (inactive) and the cell number change is -16.6%.
For the compound `CSc1ncccc1C(=O)Nc1cccc(S(=O)(=O)N2CCCCC2)c1`, the Potency is 16.4 µM (active) and the cell number change was 0.775%.
In the case of `CCCCN(C(=O)c1nn(C)c(=O)c2ccccc12)c1c(N)n(CC(C)C)c(=O)[nH]c1=O`, the “lipid storage change, negative = inhibition” value was 6.7% (inactive) and the cell number change is 3.88%.
With `C=CCOc1ccc(-c2nc3c(c(=O)[nH]c(=O)n3CCC)n2CCCC)cc1`, the Potency was 2.91 µM (active) and the cell number change was 22.5%.
As to `COc1ccc(S(=O)(=O)N2CCOCC2)cc1NC(=O)CSc1nnc2c(n1)[nH]c1ccccc12`, the “lipid storage change, negative = inhibition” value is -9.37% (inactive) and the cell number change is -0.0197%.

Values taken from PubChem BioAssay AID2685 (National Center for Advancing Translational Sciences (NCATS), 2010).
